High-throughput results from PubChem.
PRMT1 inh: inhibitors of human PRMT1. Q99873. recombinant PRMT1, activity-based probe fluorescence polarization. inhibition, % at 2.79 µM. 370,000 compounds, 1.3% hits. AID 652257;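 active means inhibition above about 21% made by adding two undisclosed values, limit read from the data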
Target sequence (Q99873 whole entry, looked up): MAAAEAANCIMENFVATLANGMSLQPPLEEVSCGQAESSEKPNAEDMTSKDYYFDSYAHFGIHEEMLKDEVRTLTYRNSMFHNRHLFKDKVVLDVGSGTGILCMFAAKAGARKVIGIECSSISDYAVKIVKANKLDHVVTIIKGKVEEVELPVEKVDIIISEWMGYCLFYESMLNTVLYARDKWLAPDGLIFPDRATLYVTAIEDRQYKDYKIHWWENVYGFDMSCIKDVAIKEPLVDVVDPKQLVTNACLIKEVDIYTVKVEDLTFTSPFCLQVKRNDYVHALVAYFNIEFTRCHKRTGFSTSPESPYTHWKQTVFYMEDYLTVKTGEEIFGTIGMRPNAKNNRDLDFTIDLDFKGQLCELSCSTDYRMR
NOD2-RIPK2 inh: blocks binding of human NOD2 to RIPK2 | inhibition, % at 4.98 µM | O43353 | 360,000 compounds, 0.38% hits | CHO BLA complementation NOD2-RIPK2, CCF4 ratio; in the data active means inhibition above about 21%
ABHD5 PLIN5 PPI: inhibitors of human ABHD5-perilipin-5 interaction | Q00G26+Q8WTS1 | Split G. princeps luciferase complementation, luminescence, 4 h | inhibition, % at 4 µM | 360,000 compounds, 0.78% hits | AID 602281;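 active means inhibition above the mean inhibition across every tested compound plus 3 SD, cut at about 22% in these data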
rCAG binder: binds r(CAG) RNA repeats | AID 651821 | r(CAG) RNA repeat, TO-PRO-1 dye displacement fluorescence | 370,000 compounds, 1.3% hits | inhibition, % at 3 µM;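 active means inhibition above the plate cutoff, the mean of all test compounds on that plate plus 3 SD, cut at about 35% in these data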;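 further: higher means more dye released from RNA so lower well fluorescence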
TLR4-MyD88 BLA: inhibitors of human TLR4-MyD88 binding; inhibition, % at 8.4 µM; HeLa CL3-4 TLR4/MyD88 BLA complementation, FRET ratio; 200,000 compounds, 0.18% hits; O00206+Q99836; in the data active means inhibition above about 25%
TLR9-MyD88 inh: TLR9-MyD88 interaction inhibition. CHO BLA complementation TLR9-MyD88, CCF4 FRET ratio. Q9NR96+Q99836. inhibition, % at 4.98 µM. 340,000 compounds, 0.21% hits. AID 504734;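 active means inhibition above the mean over all tested compounds plus 3 SD, cut at about 21% in these data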
NOD2-RIPK2 conf: NOD2-RIPK2 interaction inhibition confirmed; shares compounds with NOD2-RIPK2 inh; CHO cells, NOD2-RIPK2 BLA complementation, CCF4 FRET; inhibition, % at 4.98 µM; 1,200 compounds, 70% hits; AID 624370;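 active means mean inhibition across replicates above a set limit taken from the earlier primary screen, cut at about 21% in these data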
NOD2 BLA counter: hits BLA reporter in NOD2-RIPK2 inhibitor counterscreen; CHO BLA reporter, CCF4 FRET ratio; AID 624371; shares compounds with NOD2-RIPK2 inh; 1,200 compounds, 57% hits; inhibition, % at 4.98 µM;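 active means mean inhibition above the low-control mean inhibition plus three low-control SD, cut at about 11% in these data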
Hits are given with their value; – = inactive; · = no result given. In the library only some 3.3% were active in any assay of this set; here they are far more common.

SMILES	PRMT1 inh	NOD2-RIPK2 inh	ABHD5 PLIN5 PPI	rCAG binder	TLR4-MyD88 BLA	TLR9-MyD88 inh	NOD2-RIPK2 conf	NOD2 BLA counter
CCOC(=O)CC/C(=N\NC(N)=O)c1ccc(OC)c(Cl)c1	–	–	–	–	·	–	·	·
COc1cc(/C=C2\SC(=S)N(NS(=O)(=O)c3ccccc3)C2=O)ccc1O	–	–	–	–	·	–	·	·
CCC(=O)NNc1nc2c(F)cc(F)cc2s1	–	–	–	–	–	–	·	·
Cc1ccc(CN2CCNC(=O)C2CC(=O)N(C)C2CCCCC2)cc1 (centres undefined)	–	–	–	–	·	–	·	·
O=[N+]([O-])c1ccc(-c2cnc(SC(c3ccccc3)c3ccccc3)[nH]2)cc1	–	44.1	–	–	–	–	–	26.4
CC(=O)Nc1c(Cl)cnn(-c2ccccc2)c1=O	–	22	–	–	·	·	–	–
COc1ccc([C@H]2N[C@]3(CCCN(Cc4ccc(Cl)cc4)C3=O)[C@H]3C(=O)N(Cc4ccccc4)C(=O)[C@@H]23)cc1	–	–	–	–	·	–	·	·
Clc1ccc(-c2cc(-c3nnc4sc(Cc5cccs5)nn34)[nH]n2)cc1	–	·	·	–	·	·	·	·
Cn1cc(/C=N/NC(=O)c2cc3cc(Br)ccc3o2)c2ccccc21	–	–	–	–	·	·	·	·
Cc1cccc(C)c1NS(=O)(=O)c1ccc(-c2cnc(C3CC3)o2)cc1	–	23	–	–	·	–	–	–
N#Cc1c2ccc(O)cc2n2ccccc12	–	22	–	–	–	–	21	26
COc1cc(/C=N/NC(=O)Cc2ccccc2)cc([N+](=O)[O-])c1O	–	–	–	–	·	–	·	·
Cc1cccc(C)c1NC(=O)C(c1ccc(C(F)(F)F)cc1)n1c(=O)c(-c2cc3ccccc3[nH]2)nc2ccccc21 (centres undefined)	–	47	–	–	·	·	45	69
COc1ccccc1/C=C/C=C1\Oc2c(ccc(O)c2CN2CCN(CCO)CC2)C1=O	–	–	–	–	–	–	·	·
CCOC(OCC)c1cc2ccccc2cn1	–	–	–	–	·	–	·	·
Cc1ccc(NC(=O)C(OC(=O)c2ccc(O)cc2)c2ccccc2)cc1Cl (centres undefined)	–	34.9	–	–	–	–	–	–
CCOc1ccc(C(=O)Nc2nnc(S(=O)(=O)Nc3ccccc3C)s2)cc1	–	24.2	–	–	·	–	–	–
O=c1oc(-c2ccccc2)cc(Cl)c1Cl	–	59.8	–	–	·	–	56.6	–
O=C(CNC(=O)c1ccc(Br)cc1)NCC(=O)OCC(=O)c1ccc(F)cc1	–	–	–	–	·	–	·	·
CC(O)(c1ccccc1)c1nc(/C=C/c2ccccc2)cs1 (centres undefined)	–	–	–	–	·	·	·	·
CN(C)c1ccc(/C=C/C(=O)c2ccc3c(c2)OCO3)cc1	–	55	–	–	·	–	48	55
O=C(CSc1nnc(CNC(=O)c2cccs2)o1)Nc1ccc(F)cc1F	–	–	–	–	·	–	·	·
CCCCCNC(=O)C(c1ccc(OC)cc1)n1c(=O)c(-c2cc3ccccc3[nH]2)nc2ccccc21 (centres undefined)	–	43.6	–	–	·	·	38.8	62.4
CCc1cccc(CC)c1N1C(=O)C2=C(SCCCS2)C1=O	–	40	–	–	·	–	35	38
CCc1nc2ccc(C(=O)NCCCN(C)C)cn2c1N(CC)CCOC	–	–	–	–	·	·	·	·
CC(C)(C)NC(=O)C(c1cccc2ccccc12)n1c(=O)c(-c2cc3ccccc3[nH]2)nc2ccccc21 (centres undefined)	–	40	–	–	·	·	34	62
